Source: PubChem
S1P4 antag: S1P4 receptor antagonists, primary screen, cell-based | S1P4-expressing cells, antagonist mode, reporter read-out | Sphingosine 1-phosphate receptor 4 (Homo sapiens), O95977 | inhibition, % at 4.98 µM | 220,000 compounds, 0.26% hits; in the data active = inhibition above about 29%
EP2 modulator: EP2 receptor modulators, cAMP readout, primary screen, cell-based, HTRF cAMP, PGE2 stimulation; 260,000 compounds, 0.83% hits; induction, % at 25 µM; Prostaglandin E2 receptor EP2 subtype (Homo sapiens), P43116; AID 940, 2007; EP2-expressing cells, cAMP HTRF FRET, PGE2 co-stimulation;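 active = compounds whose cAMP rise, as percent of the full-agonist control response, exceeds 60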;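 note: rat C6 glioma line stably carrying human EP2 under a CMV promoter; the protocol text gives 20 µM as final concentration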
Target sequence (P43116 whole entry, looked up): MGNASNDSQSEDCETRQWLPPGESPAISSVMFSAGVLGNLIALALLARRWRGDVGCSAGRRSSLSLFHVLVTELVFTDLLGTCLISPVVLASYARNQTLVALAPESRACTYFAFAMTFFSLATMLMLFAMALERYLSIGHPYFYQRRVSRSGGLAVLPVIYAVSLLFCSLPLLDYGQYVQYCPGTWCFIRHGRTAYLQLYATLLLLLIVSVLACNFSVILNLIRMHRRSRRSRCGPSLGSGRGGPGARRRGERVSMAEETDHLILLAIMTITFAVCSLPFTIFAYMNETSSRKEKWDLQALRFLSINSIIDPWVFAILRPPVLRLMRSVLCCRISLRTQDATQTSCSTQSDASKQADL
S1P3 antag: S1P3 receptor antagonists, primary screen, cell-based | Sphingosine 1-phosphate receptor 3 (Homo sapiens), Q99500 | CHO S1P3 NFAT-BLA reporter, FRET fluorescence, antagonist mode | inhibition, % at 4.98 µM | 170,000 compounds, 0.27% hits;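 active = inhibition above the plate cutoff, the mean inhibition of test wells on that plate plus 3 SD, cut at about 28% in these data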;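 note: cells challenged with S1P at its EC80 of 0.8 µM; blue over green emission ratio from cleaved BLA substrate after 4 h stimulation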
S1P4 agonist: S1P4 receptor agonists, primary screen, cell-based; Sphingosine 1-phosphate receptor 4 (Homo sapiens), O95977; S1P4-expressing cell line, agonist reporter assay; activation, % at 4.98 µM; 220,000 compounds, 0.35% hits; in the data active = activation above about 11%
EP2 antag: human EP2 receptor antagonists, primary screen, TR-FRET cAMP, C6 glioma cells; Prostaglandin E2 receptor EP2 subtype (Homo sapiens), P43116; C6 glioma cells expressing human EP2; cells stimulated with saturating PGE2; inhibition, % at 25 µM; 260,000 compounds, 0.52% hits; AID 1422, 2008;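 active = percent inhibition above 40 after rounding to a whole number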;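 note: rat C6 glioma host cells with rolipram phosphodiesterase inhibitor present; the protocol text gives 20 µM as final concentration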
S1P4 antag conf: S1P4 receptor antagonists, human, confirmation, cell-based; shares compounds with S1P4 antag; S1P4-expressing cell line, antagonist mode, reporter read-out; inhibition, % at 4.98 µM; 520 compounds, 71% hits; in the data active = inhibition above about 30%
S1P1 antagonist: S1P1 receptor antagonists, human, counter-screen for S1P4 antagonist project, cell-based; shares compounds with S1P4 antag; cell-based S1P1 antagonist counterscreen, inhibition; inhibition, % at 4.98 µM; 520 compounds, 37% hits; in the data active = inhibition above about 40%;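 note: receptor stimulated with S1P near its EC80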
Large screens that a line does not name were inactive (follow-up assays come after a bar, where shown). An excerpt weighted towards active compounds, which were near 2% of everything screened.

N=C1SCC(=O)N1c1ncc(Cc2ccccc2Cl)s1	S1P4 antag 48 | S1P4 antag conf 94 | S1P1 antagonist 98
Cc1ccccc1NC(=O)N1CCc2ccccc2C1	S1P4 antag 32 | S1P4 antag conf 80 | S1P1 antagonist inactive
CCn1c(SCC(=O)Nc2ccc(NC(=O)c3ccc(C)cc3)cc2)nnc1-c1cccs1	none (no result: S1P4 antag, S1P3 antag, S1P4 agonist)
CCOc1cc(/C=C\[N+](=O)[O-])ccc1OCC(=O)Nc1ccccc1C	S1P4 antag 58 (no result: S1P3 antag) | S1P4 antag conf 118 | S1P1 antagonist 84
CCn1c(/C=C\c2ccccc2C)nc2ccccc2c1=O	none
COc1ccc([N+](=O)[O-])c(S(=O)(=O)c2ccc(Cl)cc2)n1	S1P4 antag 93 | S1P4 antag conf 117 | S1P1 antagonist 104
COc1ccc(Nc2nc(Nc3ccc(OC)cc3)nc(SC3=NCCS3)n2)cc1	S1P4 antag 29 (no result: S1P3 antag) | S1P4 antag conf 47 | S1P1 antagonist inactive
CC1CCN(CCc2nc3cc(NC(=O)Nc4ccccc4)ccc3n2C)CC1	S1P4 antag 32 | S1P4 antag conf inactive | S1P1 antagonist inactive
COC(=O)C1=C(C)NC(=O)NC1c1ccc(OCC(=O)Nc2ccc(F)cc2)c(OC)c1 (centres undefined)	none (no result: S1P4 antag, S1P3 antag, S1P4 agonist)
Cc1ccc(N/C(N)=N/c2nc(C)cc(N3CCCCC3)n2)c(C)c1	S1P4 antag 45 | S1P4 antag conf 45 | S1P1 antagonist inactive
O=C(OCc1ccc(Cl)cc1)c1cccnc1Cl	none
Cc1cc(N2CCCC(C(=O)Nc3cccc(Cl)c3)C2)n2ncnc2n1 (centres undefined)	none
CCOC(=O)/C(=C\c1ccc(OC(F)F)cc1)C1=Nn2c(nnc2-c2ccc(Cl)cc2)SC1	S1P4 antag 31 | S1P4 antag conf 119 | S1P1 antagonist 87
CC(C)CSc1nc2c(c(=O)[nH]c(=O)n2C)n1CCc1ccccc1	none
Cc1cccc2cc(C#N)c(SCC(=O)N3CCC(C)CC3)nc12	none
CNC1=C([N+](=O)[O-])CC([N+](=O)[O-])=C(N2CCNCC2)N1C	S1P4 antag 35 | S1P4 antag conf inactive | S1P1 antagonist inactive
COc1ccc(-n2nnnc2-c2ccccc2)cc1	none (no result: S1P3 antag)
O=c1c2ccccc2nc(-c2ccco2)n1Cc1ccccc1	none (no result: S1P3 antag)
CS(=O)(=O)c1nc(-c2ccccc2)cc(C(F)(F)F)n1	S1P4 antag 40 (no result: S1P3 antag, EP2 antag) | S1P4 antag conf 116 | S1P1 antagonist inactive
N#C/C(=C\c1cccc(O)c1)c1nc2ccccc2o1	S1P4 antag 32 | S1P4 antag conf inactive | S1P1 antagonist inactive
COc1cccc2cc(C(C)=O)oc12	none
N/C(=N/OC(=O)c1ccccc1Cl)c1ncc([N+](=O)[O-])s1	S1P4 antag 34 | S1P4 antag conf inactive | S1P1 antagonist inactive
CCc1nnc(NC(=O)CSc2nc3c(c(=O)n2C)SC(C)C3)s1 (centres undefined)	none
CN(C)CCCNC(=O)/C(=C\c1ccc(-c2ccc(Br)cc2)o1)NC(=O)c1ccccc1	none
Cc1ccc(OCCCC(=O)Nc2nc3ccc(S(C)(=O)=O)cc3s2)cc1	none (no result: S1P4 antag, S1P3 antag, S1P4 agonist)
COc1ccc(NC(=O)N(Cc2cc3cc(C)ccc3[nH]c2=O)CC2CCCO2)cc1 (centres undefined)	none
Cc1ccc(-c2nc(CS(=O)CC(=O)NC3CCC(C)CC3)c(C)o2)cc1 (centres undefined)	S1P4 antag 78 | S1P4 antag conf inactive | S1P1 antagonist inactive
CCOC(=O)COc1ccc(S(=O)(=O)N2CCN(c3ccccc3F)CC2)cc1	S1P4 antag 36 | S1P4 antag conf inactive | S1P1 antagonist inactive
Cc1nn(C)c(C)c1N1C(=O)c2cccc3c(Br)ccc(c23)C1=O	S1P4 antag 44 (no result: S1P3 antag) | S1P4 antag conf 89 | S1P1 antagonist 85
NC(=O)CSc1nc2ccccc2c(=O)n1CCc1ccccc1	none (no result: S1P4 antag, S1P3 antag, S1P4 agonist)
CCN(CC)C(=O)CN(C#N)c1nc(Cl)nc(N(C)C)n1	S1P4 antag 42 | S1P4 antag conf 50 | S1P1 antagonist inactive
